From PubChem BioAssay (NCI) come the findings set out here.

About 83,000 compounds went through this panel and 20% of them were active in at least one assay; those are over-represented in the sample as a whole.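 Negative percent growth values reflect cell death: -40 means 40% of the cells present at the start died, and -100 means all died.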 Unmarked numbers belong to inactive results. The source made the active and inactive calls. How the source made its calls: active means growth percent below 10; inactive means the rest.

This test has as its system MDA-MB-468 breast. Briefly: NCI-60 one-dose screen, 48 h (100 = growth as untreated, 0 = no growth, -100 = all killed). Conditions: 10 µM unless noted.
Regarding `CC1=CCC(OC(=O)C(C)(O)CCC(O)(C(=O)OC2(C)C=CC(O)(C(C)C)CC2)C(C)C)(C(C)C)CC1` (stereo not drawn), the growth was 107%. As for `NS(=O)(=O)c1ccc(CCN2C(=O)/C(=C\c3ccc(Cl)cc3)C=C2c2ccc(Oc3ccccc3)cc2)cc1`, the figure is 76.7%; as for `CC[N+](CCCCCCCCCC[N+](CC)(c1ccccn1)c1ccccn1)(c1ccccn1)c1ccccn1`, -1.91% (active); as for `Cc1cccc(Cl)c1NC(=O)c1ccc2nc(NC(=O)NCCN(C)C)sc2c1`, 30.6%. As for `COc1ccc(/C=N\NC(=O)c2cc(-c3ccc(Br)cc3)n(-c3ccc(S(N)(=O)=O)cc3)n2)cc1`, the figure is -1.98% (active). As for `CC(C)(C)c1ccc(Cn2cc(CSc3nc4ccccc4s3)nn2)cc1`, the figure is 93.6%.

As to `CC(C)(C)CC(C)(C)NCc1cc(C(C)(C)C)cc(CNC(C)(C)CC(C)(C)C)c1O`, the growth is 36.2%. As for `COc1cc(Cl)cc(-c2nn(-c3cccc(NC(=O)Nc4cccc(C(F)(F)F)c4)c3)cc2-c2ccncc2)c1`, the figure is 6.89% (active). As for `Cc1cn(-c2cc(NC(=O)c3cncc(C#Cc4cnc5ccc(O[C@H]6CCOC6)nn45)c3)cc(C(F)(F)F)c2)cn1`, the figure is 145%; as for `Oc1ccc(CN(Cc2ccc(C(F)(F)F)cc2)Cc2ccc(O)c3ncccc23)c2cccnc12`, 4.04% (active).

As for `O=C(Nc1cccc([N+](=O)[O-])c1)NN1CCCCCC1`, the growth is 88.7%. As for `COc1cccc(/C=C/C(=O)Nc2cc(OC)c3c(c2)OCO3)c1`, the figure is 92.6%; as for `COc1ccc(C2CC(=O)c3c(nc4ccc(Cl)cc4c3N)C2)cc1` (stereo not drawn), 104%.
